Laboratory results reported in the supplement of paper PMC11732987, “Enantioselective OTUD7B fragment discovery through chemoproteomics screening and high-throughput optimisation” (Communications Chemistry, 2025).

Legend:
Assay in all cases: log2 ratio of Biotin-Ahx-Ub-VS probe labelling (fragment/DMSO); higher = less target engagement (more negative = stronger competition), active = hit call of the paper (q ≤ 0.05, log2 ratio ≤ -1)
Details in all cases: compound concentration: 200 uM; treatment time: 3 h
USP19 = biological target: T1, USP19 (UniProt O94966)
T1 sequence (whole entry): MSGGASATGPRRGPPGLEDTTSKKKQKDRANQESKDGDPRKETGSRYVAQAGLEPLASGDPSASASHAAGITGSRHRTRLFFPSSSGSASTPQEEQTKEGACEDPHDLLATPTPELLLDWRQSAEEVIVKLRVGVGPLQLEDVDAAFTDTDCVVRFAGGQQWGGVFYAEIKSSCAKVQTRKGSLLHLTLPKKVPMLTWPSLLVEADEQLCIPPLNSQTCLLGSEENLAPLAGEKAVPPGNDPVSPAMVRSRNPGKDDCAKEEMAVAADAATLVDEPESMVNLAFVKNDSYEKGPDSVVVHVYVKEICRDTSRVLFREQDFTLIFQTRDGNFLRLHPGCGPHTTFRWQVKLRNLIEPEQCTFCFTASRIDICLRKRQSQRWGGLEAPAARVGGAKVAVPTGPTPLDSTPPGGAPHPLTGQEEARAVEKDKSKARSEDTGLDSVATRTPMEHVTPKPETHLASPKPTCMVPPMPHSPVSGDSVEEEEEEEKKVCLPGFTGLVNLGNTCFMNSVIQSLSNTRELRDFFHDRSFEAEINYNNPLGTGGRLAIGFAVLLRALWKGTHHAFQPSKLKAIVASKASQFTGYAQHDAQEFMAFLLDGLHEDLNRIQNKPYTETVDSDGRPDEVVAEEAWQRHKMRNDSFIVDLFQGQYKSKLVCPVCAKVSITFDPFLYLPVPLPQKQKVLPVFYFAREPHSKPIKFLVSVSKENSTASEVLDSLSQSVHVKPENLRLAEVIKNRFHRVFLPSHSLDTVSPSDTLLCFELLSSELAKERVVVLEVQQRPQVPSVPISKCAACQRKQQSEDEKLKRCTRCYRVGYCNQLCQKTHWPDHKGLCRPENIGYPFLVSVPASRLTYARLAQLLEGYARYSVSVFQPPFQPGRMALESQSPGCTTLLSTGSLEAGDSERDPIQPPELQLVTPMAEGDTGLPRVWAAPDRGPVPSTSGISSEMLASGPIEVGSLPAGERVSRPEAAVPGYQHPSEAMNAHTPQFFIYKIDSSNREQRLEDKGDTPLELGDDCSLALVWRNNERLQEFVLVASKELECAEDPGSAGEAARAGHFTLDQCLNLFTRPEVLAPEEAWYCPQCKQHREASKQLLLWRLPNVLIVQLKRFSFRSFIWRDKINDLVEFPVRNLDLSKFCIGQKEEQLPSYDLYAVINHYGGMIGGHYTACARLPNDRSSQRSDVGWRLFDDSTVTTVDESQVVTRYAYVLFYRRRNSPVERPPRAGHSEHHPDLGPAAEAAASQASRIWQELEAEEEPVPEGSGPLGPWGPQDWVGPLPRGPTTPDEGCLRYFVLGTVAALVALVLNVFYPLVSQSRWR
Outline: (§1)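 Each value is an average log2 ratio of fragment to vehicle, tested by unpaired t-test. The underlying Spectronaut label-free quantities were global-median-normalised, and only proteins with ≥2 unique peptides were included. Triplicate HEK293T lysate samples (495 µg) were exposed to fragment at 200 µM or vehicle for 3 h, then to Biotin-Ahx-Ub-VS at 0.5 µM final for 1 h, before NeutrAvidin enrichment of labelled DUBs, LysC and trypsin digestion, and diaPASEF LC-MS/MS.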

USP24 = USP24 (UniProt Q9UPU5)
Outline: as §1

USP25 = biological target: T2, USP25 (UniProt Q9UHP3)
T2 sequence (whole entry): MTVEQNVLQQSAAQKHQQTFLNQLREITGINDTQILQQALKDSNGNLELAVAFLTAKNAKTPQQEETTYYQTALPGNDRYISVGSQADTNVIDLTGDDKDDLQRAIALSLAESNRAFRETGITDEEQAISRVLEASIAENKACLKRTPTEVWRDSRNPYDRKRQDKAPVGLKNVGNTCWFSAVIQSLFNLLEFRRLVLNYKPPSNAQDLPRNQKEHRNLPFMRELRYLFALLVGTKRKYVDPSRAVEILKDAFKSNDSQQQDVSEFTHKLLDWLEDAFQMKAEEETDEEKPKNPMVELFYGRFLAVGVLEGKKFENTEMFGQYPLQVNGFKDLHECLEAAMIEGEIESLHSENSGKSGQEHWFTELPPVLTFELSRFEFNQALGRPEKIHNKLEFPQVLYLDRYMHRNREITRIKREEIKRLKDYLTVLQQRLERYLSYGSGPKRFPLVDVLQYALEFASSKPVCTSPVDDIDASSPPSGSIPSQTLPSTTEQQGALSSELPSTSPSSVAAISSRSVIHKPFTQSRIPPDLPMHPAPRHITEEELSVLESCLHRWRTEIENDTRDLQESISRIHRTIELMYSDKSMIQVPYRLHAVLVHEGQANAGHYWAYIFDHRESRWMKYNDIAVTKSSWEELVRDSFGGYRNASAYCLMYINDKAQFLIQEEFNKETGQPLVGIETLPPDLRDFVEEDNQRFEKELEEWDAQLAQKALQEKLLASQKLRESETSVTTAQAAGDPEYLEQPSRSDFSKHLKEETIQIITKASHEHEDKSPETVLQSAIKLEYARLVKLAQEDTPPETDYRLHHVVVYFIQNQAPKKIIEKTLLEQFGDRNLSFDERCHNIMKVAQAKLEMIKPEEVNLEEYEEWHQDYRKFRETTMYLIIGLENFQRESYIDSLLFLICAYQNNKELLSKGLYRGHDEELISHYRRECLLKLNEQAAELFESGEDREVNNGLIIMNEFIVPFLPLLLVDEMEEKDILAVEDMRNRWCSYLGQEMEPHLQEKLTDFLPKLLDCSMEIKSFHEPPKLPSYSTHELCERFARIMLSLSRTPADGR
Outline: as §1

USP28 = biological target: T3, USP28 (UniProt Q96RU2)
T3 sequence (whole entry): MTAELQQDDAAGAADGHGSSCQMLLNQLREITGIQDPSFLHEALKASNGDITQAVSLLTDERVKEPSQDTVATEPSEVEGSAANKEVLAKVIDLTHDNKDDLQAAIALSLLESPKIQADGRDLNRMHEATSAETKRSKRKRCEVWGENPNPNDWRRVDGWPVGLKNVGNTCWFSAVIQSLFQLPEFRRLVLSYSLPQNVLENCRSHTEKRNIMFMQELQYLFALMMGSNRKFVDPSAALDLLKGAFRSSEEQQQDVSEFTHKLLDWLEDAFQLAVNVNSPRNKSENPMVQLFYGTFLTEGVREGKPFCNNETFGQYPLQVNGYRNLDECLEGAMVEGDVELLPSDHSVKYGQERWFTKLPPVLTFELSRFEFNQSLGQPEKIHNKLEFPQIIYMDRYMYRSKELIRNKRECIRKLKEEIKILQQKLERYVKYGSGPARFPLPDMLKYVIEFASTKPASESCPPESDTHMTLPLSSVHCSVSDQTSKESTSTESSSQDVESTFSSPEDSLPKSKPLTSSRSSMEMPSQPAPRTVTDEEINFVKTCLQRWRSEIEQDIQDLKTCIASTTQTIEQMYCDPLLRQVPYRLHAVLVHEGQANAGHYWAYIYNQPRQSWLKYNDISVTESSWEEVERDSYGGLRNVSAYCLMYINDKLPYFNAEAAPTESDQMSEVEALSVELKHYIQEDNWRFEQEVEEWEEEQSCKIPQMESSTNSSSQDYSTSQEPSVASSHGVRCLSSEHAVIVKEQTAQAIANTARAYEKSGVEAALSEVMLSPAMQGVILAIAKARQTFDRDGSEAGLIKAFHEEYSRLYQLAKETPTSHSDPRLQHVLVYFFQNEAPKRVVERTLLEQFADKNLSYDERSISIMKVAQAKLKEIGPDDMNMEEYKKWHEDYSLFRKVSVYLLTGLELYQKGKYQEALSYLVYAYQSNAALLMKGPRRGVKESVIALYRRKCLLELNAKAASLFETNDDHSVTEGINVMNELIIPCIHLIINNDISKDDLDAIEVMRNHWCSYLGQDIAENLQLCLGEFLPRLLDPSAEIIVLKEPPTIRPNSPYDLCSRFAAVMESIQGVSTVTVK
Outline: as §1

Measured: log2 ratio of Biotin-Ahx-Ub-VS probe labelling

Sequence of USP24 (Q9UPU5 whole entry): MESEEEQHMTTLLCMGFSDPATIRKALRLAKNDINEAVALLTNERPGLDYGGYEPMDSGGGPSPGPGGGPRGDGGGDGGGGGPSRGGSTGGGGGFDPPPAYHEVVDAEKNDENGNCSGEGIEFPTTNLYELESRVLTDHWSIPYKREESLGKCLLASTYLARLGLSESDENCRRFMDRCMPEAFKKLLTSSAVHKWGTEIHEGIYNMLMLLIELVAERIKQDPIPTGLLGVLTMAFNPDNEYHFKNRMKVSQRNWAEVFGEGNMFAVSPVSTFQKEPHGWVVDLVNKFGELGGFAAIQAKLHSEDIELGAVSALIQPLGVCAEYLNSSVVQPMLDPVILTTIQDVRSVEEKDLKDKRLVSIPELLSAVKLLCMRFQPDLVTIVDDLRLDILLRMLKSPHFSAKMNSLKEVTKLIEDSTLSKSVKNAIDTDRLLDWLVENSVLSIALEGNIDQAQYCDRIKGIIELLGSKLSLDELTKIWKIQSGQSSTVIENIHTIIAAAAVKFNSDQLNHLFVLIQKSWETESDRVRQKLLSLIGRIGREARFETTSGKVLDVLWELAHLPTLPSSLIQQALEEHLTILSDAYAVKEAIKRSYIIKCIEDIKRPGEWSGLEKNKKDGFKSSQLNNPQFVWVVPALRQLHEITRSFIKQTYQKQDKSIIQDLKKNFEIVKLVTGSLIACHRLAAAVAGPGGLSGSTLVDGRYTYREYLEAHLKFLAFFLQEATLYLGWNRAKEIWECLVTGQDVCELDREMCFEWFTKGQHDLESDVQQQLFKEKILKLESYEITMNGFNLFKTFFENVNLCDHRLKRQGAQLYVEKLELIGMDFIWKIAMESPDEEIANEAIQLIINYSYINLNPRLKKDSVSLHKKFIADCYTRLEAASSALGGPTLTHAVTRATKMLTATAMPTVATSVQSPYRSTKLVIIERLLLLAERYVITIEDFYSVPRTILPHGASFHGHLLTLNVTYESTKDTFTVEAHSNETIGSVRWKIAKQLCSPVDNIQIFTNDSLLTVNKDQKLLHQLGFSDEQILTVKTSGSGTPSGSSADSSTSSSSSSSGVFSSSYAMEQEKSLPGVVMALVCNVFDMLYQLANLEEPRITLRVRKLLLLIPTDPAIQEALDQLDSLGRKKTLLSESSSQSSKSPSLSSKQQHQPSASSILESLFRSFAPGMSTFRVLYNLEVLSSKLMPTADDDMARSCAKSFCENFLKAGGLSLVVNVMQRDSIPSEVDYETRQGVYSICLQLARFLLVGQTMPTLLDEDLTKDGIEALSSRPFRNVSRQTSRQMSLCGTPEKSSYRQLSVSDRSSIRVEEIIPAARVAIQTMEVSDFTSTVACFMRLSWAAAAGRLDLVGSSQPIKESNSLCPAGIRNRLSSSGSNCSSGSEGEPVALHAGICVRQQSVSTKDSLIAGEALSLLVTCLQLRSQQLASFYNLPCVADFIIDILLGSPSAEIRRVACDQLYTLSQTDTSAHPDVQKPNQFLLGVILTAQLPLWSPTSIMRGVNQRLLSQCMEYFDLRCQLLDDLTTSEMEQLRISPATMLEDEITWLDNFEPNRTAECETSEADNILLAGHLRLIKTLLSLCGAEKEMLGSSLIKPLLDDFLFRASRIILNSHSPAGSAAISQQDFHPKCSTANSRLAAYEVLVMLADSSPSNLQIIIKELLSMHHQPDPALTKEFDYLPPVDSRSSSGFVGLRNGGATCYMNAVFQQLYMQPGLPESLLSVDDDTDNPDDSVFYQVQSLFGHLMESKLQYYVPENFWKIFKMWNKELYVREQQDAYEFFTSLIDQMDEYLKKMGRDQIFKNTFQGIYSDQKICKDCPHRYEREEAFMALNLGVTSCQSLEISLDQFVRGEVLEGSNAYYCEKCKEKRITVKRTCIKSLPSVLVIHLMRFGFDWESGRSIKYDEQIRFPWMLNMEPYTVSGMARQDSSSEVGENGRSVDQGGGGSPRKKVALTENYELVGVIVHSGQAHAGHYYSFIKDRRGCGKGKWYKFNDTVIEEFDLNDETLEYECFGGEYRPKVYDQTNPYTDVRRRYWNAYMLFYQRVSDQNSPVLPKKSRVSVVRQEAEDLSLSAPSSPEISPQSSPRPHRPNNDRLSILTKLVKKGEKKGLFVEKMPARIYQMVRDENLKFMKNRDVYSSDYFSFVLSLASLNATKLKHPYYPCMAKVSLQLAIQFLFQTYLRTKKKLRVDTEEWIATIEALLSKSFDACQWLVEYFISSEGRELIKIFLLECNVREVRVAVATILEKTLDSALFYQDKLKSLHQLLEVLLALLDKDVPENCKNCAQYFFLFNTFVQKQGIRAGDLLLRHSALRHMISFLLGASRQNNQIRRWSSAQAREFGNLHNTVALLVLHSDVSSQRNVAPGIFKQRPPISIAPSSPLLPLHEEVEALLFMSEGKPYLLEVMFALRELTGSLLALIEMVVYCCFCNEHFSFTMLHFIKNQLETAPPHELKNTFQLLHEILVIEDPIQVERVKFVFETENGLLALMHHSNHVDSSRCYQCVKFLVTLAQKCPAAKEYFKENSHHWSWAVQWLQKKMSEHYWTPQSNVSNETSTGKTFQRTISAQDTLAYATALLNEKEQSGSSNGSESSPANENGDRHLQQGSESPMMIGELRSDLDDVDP

Cl.O=C(CCl)NCc1cc2c(nc1O)CCCC2
inactive: USP19 -0.0739 | USP24 -0.254 | USP25 -0.59 | USP28 -0.576
